Assay results published in the supplement of paper PMC4709259.
Structures can show the parent of a compound that is named as a salt. ± gives the standard deviation.

What was measured:
Jurkat [1] = test: mean cell size (FSC-A) relative to DMSO control (fraction of control); higher = larger cells; settings: 48 h
How it was run: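 Jurkat cells seeded at 600 cells/µl were incubated 1 h, then exposed for 48h to the Enzo Screen-Well FDA Approved Drug Library v2.0 at 25µM in 0.9% (v/v) final DMSO. Drugs that cut counts below 20% of controls were diluted 10-fold and retested, down to 25nM. Cell count and mean cell size (forward scatter area) were read on an Accuri C6 flow cytometer, relative to solvent-only controls. Plates held 6-12 controls; values are means of 3 biological replicates.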

Jurkat [2] = test: cell count relative to DMSO control (fraction of control); higher = more cells (less growth inhibition); settings: 48 h

O=c1[nH]c(=O)n([C@H]2C[C@H](O)[C@@H](CO)O2)cc1F [Floxuridine] (concentration: 25 nM)
mean cell size (Jurkat [1]): 1.06 ± 0.063
cell count (Jurkat [2]): 0.178 ± 0.096

CC1=C(/C=C/C(C)=C\C=C\C(C)=C\C(=O)O)C(C)(C)CCC1 [Alitretinoin] (concentration: 25 µM)
mean cell size (Jurkat [1]): 0.927 ± 0.025
cell count (Jurkat [2]): 0.555 ± 0.18

N=C(N)NCCCC[C@@H]1NC(=O)CCSSC[C@@H](C(N)=O)NC(=O)[C@@H]2CCCN2C(=O)[C@H](Cc2c[nH]c3ccccc23)NC(=O)[C@H](CC(=O)O)NC(=O)CNC1=O [Eptifibatide] (concentration: 25 µM)
mean cell size (Jurkat [1]): 0.988 ± 0.031
cell count (Jurkat [2]): 0.933 ± 0.11

O=C1CCC(N2C(=O)c3ccccc3C2=O)C(=O)N1 (configuration not stated) [Thalidomide] (concentration: 25 µM)
mean cell size (Jurkat [1]): 0.922 ± 0.015
cell count (Jurkat [2]): 1.01 ± 0.12

Cc1cnc(NC(=O)C2=C(O)c3ccccc3S(=O)(=O)N2C)s1 [Meloxicam] (concentration: 25 µM)
mean cell size (Jurkat [1]): 0.9071 ± 0.0086
cell count (Jurkat [2]): 0.808 ± 0.066

Cc1[nH]c(=O)c(C#N)cc1-c1ccncc1 [Milrinone] (concentration: 25 µM)
mean cell size (Jurkat [1]): 0.919 ± 0.051
cell count (Jurkat [2]): 0.361 ± 0.085

NS(=O)(=O)c1cc(C2(O)NC(=O)c3ccccc32)ccc1Cl (configuration not stated) [Chlorthalidone] (concentration: 25 µM)
mean cell size (Jurkat [1]): 1.03 ± 0.028
cell count (Jurkat [2]): 0.918 ± 0.044

CC[C@H]1OC(=O)[C@H](C)[C@@H](O[C@H]2C[C@@](C)(OC)[C@@H](O)[C@H](C)O2)[C@H](C)[C@@H](O[C@@H]2O[C@H](C)C[C@H](N(C)C)[C@H]2O)[C@](C)(OC)C[C@@H](C)C(=O)[C@H](C)[C@@H](O)[C@]1(C)O [Clarithromycin] (concentration: 25 µM)
mean cell size (Jurkat [1]): 0.977 ± 0.057
cell count (Jurkat [2]): 1.05 ± 0.078

COCCCC/C(=N\OCCN)c1ccc(C(F)(F)F)cc1 [Fluvoxamine Maleate] (concentration: 25 µM)
mean cell size (Jurkat [1]): 0.973 ± 0.046
cell count (Jurkat [2]): 0.866 ± 0.083

CC(=O)OC(C)C[N+](C)(C)C (configuration not stated) [Methacholine Chloride] (concentration: 25 µM)
mean cell size (Jurkat [1]): 1.05 ± 0.022
cell count (Jurkat [2]): 0.921 ± 0.049

Nc1ncn([C@@H]2O[C@H](CO)[C@@H](O)[C@H]2O)c(=O)n1 [Azacitidine] (concentration: 25 µM)
mean cell size (Jurkat [1]): 0.9766 ± 0.0047
cell count (Jurkat [2]): 0.668 ± 0.11

CC(C)[C@H]1CC[C@H](C(=O)N[C@H](Cc2ccccc2)C(=O)O)CC1 [Nateglinide] (concentration: 25 µM)
mean cell size (Jurkat [1]): 0.966 ± 0.063
cell count (Jurkat [2]): 0.883 ± 0.14

O=C(O)C1(C(=O)O)CCC1.[NH2-].[NH2-].[Pt+2] [Carboplatin] (concentration: 25 µM)
mean cell size (Jurkat [1]): 1.08 ± 0.016
cell count (Jurkat [2]): 0.51 ± 0.029

CCN(CCO)CCCC(C)Nc1ccnc2cc(Cl)ccc12 (configuration not stated) [Hydroxychloroquine Sulfate] (concentration: 25 µM)
mean cell size (Jurkat [1]): 0.948 ± 0.013
cell count (Jurkat [2]): 1.03 ± 0.11

CCN(CC)CCNC(=O)c1c(C)[nH]c(/C=C2\C(=O)Nc3ccc(F)cc32)c1C [Sunitinib Malate] (concentration: 250 nM)
mean cell size (Jurkat [1]): 0.906 ± 0.031
cell count (Jurkat [2]): 0.861 ± 0.089

CCN(CC)CCNC(=O)c1ccc(N)cc1 [Procainamide·HCl] (concentration: 25 µM)
mean cell size (Jurkat [1]): 1.03 ± 0.025
cell count (Jurkat [2]): 0.935 ± 0.17

CC(C)C[C@H](NC(=O)[C@@H](COC(C)(C)C)NC(=O)[C@H](Cc1ccc(O)cc1)NC(=O)[C@H](CO)NC(=O)[C@H](Cc1c[nH]c2ccccc12)NC(=O)[C@H](Cc1cnc[nH]1)NC(=O)[C@@H]1CCC(=O)N1)C(=O)N[C@@H](CCCNC(=N)N)C(=O)N1CCC[C@H]1C(=O)NNC(N)=O [Goserelin Acetate] (concentration: 25 µM)
mean cell size (Jurkat [1]): 0.953 ± 0.045
cell count (Jurkat [2]): 1.044 ± 0.003

CC(C)(C)C(=O)OCOP(=O)(COCCn1cnc2c(N)ncnc21)OCOC(=O)C(C)(C)C [Adefovir Dipivoxil] (concentration: 25 µM)
mean cell size (Jurkat [1]): 1.3 ± 0.043
cell count (Jurkat [2]): 0.23 ± 0.019

COc1ccc(CC(C)NCC(O)c2ccc(O)c(NC=O)c2)cc1 (configuration not stated) [Formoterol] (concentration: 25 µM)
mean cell size (Jurkat [1]): 0.992 ± 0.033
cell count (Jurkat [2]): 0.808 ± 0.044

N=C(N)NC(=O)c1nc(Cl)c(N)nc1N [Amiloride·HCl·2H2O] (concentration: 25 µM)
mean cell size (Jurkat [1]): 0.945 ± 0.055
cell count (Jurkat [2]): 0.504 ± 0.045

CN(CCOc1ccc(NS(C)(=O)=O)cc1)CCc1ccc(NS(C)(=O)=O)cc1 [Dofetilide] (concentration: 25 µM)
mean cell size (Jurkat [1]): 0.962 ± 0.015
cell count (Jurkat [2]): 0.872 ± 0.084

O=C1CCc2ccc(OCCCCN3CCN(c4cccc(Cl)c4Cl)CC3)cc2N1 [Aripiprazole] (concentration: 25 µM)
mean cell size (Jurkat [1]): 1.02 ± 0.037
cell count (Jurkat [2]): 0.89 ± 0.092

O=C(N[C@H](CO)[C@H](O)c1ccc([N+](=O)[O-])cc1)C(Cl)Cl [Chloramphenicol] (concentration: 25 µM)
mean cell size (Jurkat [1]): 0.949 ± 0.022
cell count (Jurkat [2]): 0.819 ± 0.078

CCCSc1ccc2[nH]c(NC(=O)OC)nc2c1 [Albendazole] (concentration: 2.5 µM)
mean cell size (Jurkat [1]): 1.32 ± 0.11
cell count (Jurkat [2]): 0.209 ± 0.012

CCCC(CCC)C(=O)O [Valproic Acid] (concentration: 25 µM)
mean cell size (Jurkat [1]): 0.986 ± 0.028
cell count (Jurkat [2]): 0.728 ± 0.029

NC[C@H](O)c1ccc(O)c(O)c1 [Norepinephrine Bitartrate Monohydrate] (concentration: 25 µM)
mean cell size (Jurkat [1]): 0.967 ± 0.024
cell count (Jurkat [2]): 0.658 ± 0.17

Cc1cn([C@H]2C=C[C@@H](CO)O2)c(=O)[nH]c1=O [Stavudine] (concentration: 25 µM)
mean cell size (Jurkat [1]): 1.04 ± 0.06
cell count (Jurkat [2]): 0.764 ± 0.071

CCC(=O)O[C@]1(C(=O)SCF)[C@H](C)C[C@H]2[C@@H]3C[C@H](F)C4=CC(=O)C=C[C@]4(C)[C@@]3(F)[C@@H](O)C[C@@]21C [Fluticasone Propionate] (concentration: 25 µM)
mean cell size (Jurkat [1]): 0.967 ± 0.015
cell count (Jurkat [2]): 1.06 ± 0.053

OC[C@@H](O)[C@@H](O)[C@H](O)[C@H](O)CO [Mannitol] (concentration: 25 µM)
mean cell size (Jurkat [1]): 0.947 ± 0.041
cell count (Jurkat [2]): 0.977 ± 0.097

COc1ccc(C[C@@H]2c3cc(OC)c(OC)cc3CC[N@+]2(C)CCC(=O)OCCCCCOC(=O)CC[N@@+]2(C)CCc3cc(OC)c(OC)cc3[C@H]2Cc2ccc(OC)c(OC)c2)cc1OC [Cisatracurium Besylate] (concentration: 25 µM)
mean cell size (Jurkat [1]): 1.004 ± 0.009
cell count (Jurkat [2]): 0.624 ± 0.064

NC12CC3CC(CC(C3)C1)C2 [Amantadine·HCl] (concentration: 25 µM)
mean cell size (Jurkat [1]): 1.01 ± 0.058
cell count (Jurkat [2]): 0.749 ± 0.17

CCCCC1=NC2(CCCC2)C(=O)N1Cc1ccc(-c2ccccc2-c2nnn[nH]2)cc1 [Irbesartan] (concentration: 25 µM)
mean cell size (Jurkat [1]): 0.959 ± 0.06
cell count (Jurkat [2]): 0.401 ± 0.013

CC(C)(C)NCC(O)c1ccc(O)c(CO)c1 (configuration not stated) [Salbutamol Hemisulfate] (concentration: 25 µM)
mean cell size (Jurkat [1]): 1.01 ± 0.056
cell count (Jurkat [2]): 0.916 ± 0.11

O=C1NC(=O)C(c2ccccc2)(c2ccccc2)N1 [Phenytoin] (concentration: 25 µM)
mean cell size (Jurkat [1]): 0.978 ± 0.042
cell count (Jurkat [2]): 0.74 ± 0.12

COC(=O)C1=C(C)NC(C)=C(C(=O)OC)C1c1ccccc1[N+](=O)[O-] [Nifedipine] (concentration: 2.5 µM)
mean cell size (Jurkat [1]): 1.02 ± 0.036
cell count (Jurkat [2]): 0.92 ± 0.1

Cc1c(O)cccc1C(=O)N[C@@H](CSc1ccccc1)[C@H](O)CN1C[C@H]2CCCC[C@H]2C[C@H]1C(=O)NC(C)(C)C [Nelfinavir Mesylate] (concentration: 2.5 µM)
mean cell size (Jurkat [1]): 1.03 ± 0.015
cell count (Jurkat [2]): 0.779 ± 0.084

CO/N=C(\C(=O)N[C@@H]1C(=O)N2C(C(=O)O)=C(CSc3nc(=O)c(=O)[nH]n3C)CS[C@H]12)c1csc(N)n1 [Ceftriaxone·Na] (concentration: 25 µM)
mean cell size (Jurkat [1]): 0.969 ± 0.028
cell count (Jurkat [2]): 1.06 ± 0.073

CC(C)Cc1ccc(C(C)C(=O)O)cc1 (configuration not stated) [Ibuprofen] (concentration: 25 µM)
mean cell size (Jurkat [1]): 0.955 ± 0.011
cell count (Jurkat [2]): 0.765 ± 0.077

C=C1/C(=C\C=C2/CCC[C@]3(C)[C@@H]([C@H](C)CCCC(C)(C)O)CC[C@@H]23)C[C@@H](O)C[C@@H]1O [Calcitriol] (concentration: 25 µM)
mean cell size (Jurkat [1]): 0.8848 ± 0.0063
cell count (Jurkat [2]): 0.893 ± 0.088

CC(C)NCC(O)COc1ccc(COCCOC(C)C)cc1 (configuration not stated) [Bisoprolol Fumarate] (concentration: 25 µM)
mean cell size (Jurkat [1]): 0.964 ± 0.046
cell count (Jurkat [2]): 0.732 ± 0.035

Cc1cc2c(s1)Nc1ccccc1N=C2N1CCN(C)CC1 [Olanzapine] (concentration: 25 µM)
mean cell size (Jurkat [1]): 1.02 ± 0.06
cell count (Jurkat [2]): 0.914 ± 0.1

CC(S)C(=O)NCC(=O)O (configuration not stated) [Tiopronin] (concentration: 25 µM)
mean cell size (Jurkat [1]): 0.956 ± 0.016
cell count (Jurkat [2]): 0.864 ± 0.17

CC(=O)[C@@]1(O)CC[C@H]2[C@@H]3C[C@H](C)C4=CC(=O)C=C[C@]4(C)[C@@]3(F)[C@@H](O)C[C@@]21C [Fluorometholone] (concentration: 25 µM)
mean cell size (Jurkat [1]): 0.914 ± 0.06
cell count (Jurkat [2]): 0.639 ± 0.12

CC(=O)OCC(CCn1cnc2cnc(N)nc21)COC(C)=O [Famciclovir] (concentration: 25 µM)
mean cell size (Jurkat [1]): 0.925 ± 0.053
cell count (Jurkat [2]): 0.465 ± 0.18

CC(C)NCC(O)COc1ccc(CC(N)=O)cc1 (racemic) [(±)-Atenolol] (concentration: 25 µM)
mean cell size (Jurkat [1]): 0.836 ± 0.018
cell count (Jurkat [2]): 1.14 ± 0.087

OCCN1CCN(CCCN2c3ccccc3Sc3ccc(Cl)cc32)CC1 [Perphenazine] (concentration: 2.5 µM)
mean cell size (Jurkat [1]): 1 ± 0.029
cell count (Jurkat [2]): 0.556 ± 0.11
